The values below come from PubChem BioAssay (NCATS).

The nature of assay [1]: Cell Viability - SK-N-SH (AID 435; calls by dose curve;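 note: potency is the fitted concentration of half-maximal effect; compound exposure lasted 40 h at 37 °C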). To be noted: SK-N-SH neuroblastoma cell viability qHTS. The procedure, abridged: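 SK-N-SH human neuroblastoma cells (1500/well) were exposed to compounds in complete medium for 40 h at 37 °C, and intracellular ATP was then measured by CellTiter-Glo luminescence. AC50 was taken from Hill fits, normalized to DMSO and 100 uM tamoxifen.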

A short description of assay [2]: Cell Viability - N2a (AID 540).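 Note: plate controls were DMSO alone for no effect and tamoxifen control for full effect; nearly all actives have a fitted effect of over 45% in size.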 To be noted: N2a mouse neuroblastoma cell viability; activity change, negative = cytotoxicity: at 92.2 µM (top of the series). The procedure, abridged: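 In this qHTS cytotoxicity screen, ATP-dependent luciferase luminescence reports viable N2a cells after a 40 hr compound exposure in complete culture medium. Potencies are AC50 values from standard Hill equation fits.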

Assay [3] is described as follows: Cell Viability - NIH 3T3 (AID 541).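 Note: plate controls were DMSO alone for no effect and tamoxifen positive control for full effect; nearly all actives have a fitted effect of over 25% in size.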 To be noted: NIH 3T3 cell viability, qHTS; activity change, negative = cytotoxicity: at 92.2 µM (top of the series). The procedure, abridged: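 In this cytotoxicity screen, acute toxicity is scored as an ATP drop measured by CellTiter-Glo in NIH 3T3 fibroblasts following a 40 hr, 37 °C incubation with compound.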
(In qHTS, concentration-response curves come from the screen itself.)

Assay [4] in a line: Cell Viability - HUV-EC-C (AID 542). Note: % is set by controls: 0 for no effect and ±100 for the full control effect; nearly all actives have a fitted effect of over 35% in size. To be noted: HUV-EC-C endothelial cell viability, qHTS; series mostly up to 92.2 µM. Put shortly:
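Concentration-dependent ATP loss in HUV-EC-C cells is the measure. Exposure lasts 40 hr at 37 °C; luminescence follows CellTiter-Glo addition, and Hill fits give AC50.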

The nature of assay [5]: Cell Viability - SH-SY5Y (AID 544).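 Note: 0% = DMSO alone and -100% = 100 µM tamoxifen; nearly all actives have a fitted effect of over 55% in size.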 As to conditions: SH-SY5Y neuroblastoma cell viability; series mostly up to 92.2 µM. Put shortly:
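Quantitative HTS in SH-SY5Y neuroblastoma cells, 40 hr treatment at 37 °C, ATP content by luciferase luminescence; AC50 from Hill fits.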

The nature of assay [6]: Cell Viability - Renal Proximal Tubule (AID 545).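 Note: 0% = DMSO only and -100% = 100 µM tamoxifen; nearly all actives have a fitted effect of over 40% in size.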 As to conditions: renal proximal tubule cells viability, primary cells of rat origin; at 91.7 µM (top of the series). The procedure, abridged:
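Primary rat renal proximal tubule cells (1000/well) were treated with compounds for 40 hr at 37 °C in complete medium. Intracellular ATP was measured by CellTiter-Glo luminescence, and AC50 values came from Hill-equation fits of concentration-response data.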

Assay [7] in a line: Cell Viability - Mesenchymal (AID 546).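 Note: cells exposed to compound for 40 hours before reading; 0% = DMSO only and -100% = 100 µM tamoxifen.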 As to conditions: mesenchymal cells viability, qHTS; activity change, negative = cytotoxicity: at 91.7 µM (top of the series). Put shortly: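 In this qHTS cytotoxicity format, glomerulus-derived human mesenchymal kidney cells received compound for 40 hr, then luciferase-based ATP quantitation. Concentration-response data were fitted with the Hill equation.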

A short description of assay [8]: qHTS Assay for Identification of Small Molecule Inducers of Hypoxia Response (AID 2120; active = well fitted curve in the direction sought with a large enough effect in the signal ratio, with a control signal flat, not every such curve was filed as active; the % refers to the signal ratio; note: 0% is about no effect). To be noted: hypoxia response reporter cells, beta-lactamase ratio readout; series mostly up to 104 µM. The procedure, abridged:
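HRE-bla ME-180, 2500 cells/well, 0.5% dialyzed FBS medium; cpd titration, 17 h 37 degrees C; CCF4 2.5 h RT; Ex 405, Em 460/530 ratio -> %Activity, AC50.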

Assay [9] can be described thus: qHTS assay for small molecule agonists of retinoid X receptor alpha signaling (AID 588544; calls by dose curve). To be noted: HEK293T RXRa-UAS-bla, beta-lactamase reporter, 18 h; 530 nm emission.
The target of assay [10] is Retinoic acid receptor RXR-alpha (Homo sapiens) (UniProt P19793). The description is as above. As to conditions: HEK293T RXRa-UAS-bla, beta-lactamase reporter, 18 h; series mostly up to 76.7 µM.
Retinoic acid receptor RXR-alpha (Homo sapiens), sequence (P19793 whole entry, looked up): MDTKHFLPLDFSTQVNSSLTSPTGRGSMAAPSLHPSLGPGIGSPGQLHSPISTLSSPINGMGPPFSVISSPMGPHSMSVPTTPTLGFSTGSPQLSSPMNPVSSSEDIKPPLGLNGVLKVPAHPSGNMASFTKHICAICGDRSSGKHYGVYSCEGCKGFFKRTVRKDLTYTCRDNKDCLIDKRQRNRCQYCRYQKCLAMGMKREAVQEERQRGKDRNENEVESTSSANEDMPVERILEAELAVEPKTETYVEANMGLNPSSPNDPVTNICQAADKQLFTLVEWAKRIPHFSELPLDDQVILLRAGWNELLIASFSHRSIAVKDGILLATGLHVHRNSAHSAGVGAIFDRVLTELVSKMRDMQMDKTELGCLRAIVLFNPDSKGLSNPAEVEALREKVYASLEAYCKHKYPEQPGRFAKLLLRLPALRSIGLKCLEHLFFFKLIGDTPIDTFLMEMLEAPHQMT
The nature of assay [11]: qHTS assay for small molecule antagonists of retinoid X receptor alpha signaling (AID 588546; active = well fitted inhibition curve with a large enough effect in the signal ratio, with a control signal flat, not every such curve was filed as active; the % refers to the signal ratio;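 note: cells stimulated with 9-cis-retinoic acid as agonist; % is set by controls: 0 for no effect and ±100 for the full control effect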). To be noted: HEK293T RXRa-UAS-bla, beta-lactamase ratio, antagonist mode; measured here: W530 green channel, cytotoxicity proxy. The procedure, abridged: (§1)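 Beta-lactamase reporter inhibition, read as CCF4 fluorescence ratio (ex 405, em 460/530 nm) after 2 h at RT. HEK293T UAS-bla cells, 2500/well, were stimulated with 9-cis-RA at 500 or 100 nM final alongside test compound for 18 h at 37 C.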

Assay [12] deals with Retinoic acid receptor RXR-alpha (Homo sapiens) (UniProt P19793). Described as above. As to conditions: HEK293T RXRa-UAS-bla, beta-lactamase ratio, antagonist mode. The procedure, abridged: as §1
In assay [13] the target is Peroxisome proliferator-activated receptor alpha (Homo sapiens) (UniProt Q07869). The assay can be described thus: qHTS assay for small molecule agonists of the peroxisome proliferator-activated receptor alpha (PPARalpha) signaling pathway (AID 651778). Note: % of control where 0% means no effect. As to conditions: PathHunter PPARalpha complementation, chemiluminescence, 6 h; max response: stronger effect = higher value. The procedure, abridged: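 Cells plated at 2,000/well and held overnight at 37 C, 5% CO2, then compound added by pin tool for 6 hr; after PathHunter detection reagent and 60 min at room temperature, chemiluminescence from enzyme complementation was read.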
Peroxisome proliferator-activated receptor alpha (Homo sapiens), sequence (Q07869 whole entry, looked up): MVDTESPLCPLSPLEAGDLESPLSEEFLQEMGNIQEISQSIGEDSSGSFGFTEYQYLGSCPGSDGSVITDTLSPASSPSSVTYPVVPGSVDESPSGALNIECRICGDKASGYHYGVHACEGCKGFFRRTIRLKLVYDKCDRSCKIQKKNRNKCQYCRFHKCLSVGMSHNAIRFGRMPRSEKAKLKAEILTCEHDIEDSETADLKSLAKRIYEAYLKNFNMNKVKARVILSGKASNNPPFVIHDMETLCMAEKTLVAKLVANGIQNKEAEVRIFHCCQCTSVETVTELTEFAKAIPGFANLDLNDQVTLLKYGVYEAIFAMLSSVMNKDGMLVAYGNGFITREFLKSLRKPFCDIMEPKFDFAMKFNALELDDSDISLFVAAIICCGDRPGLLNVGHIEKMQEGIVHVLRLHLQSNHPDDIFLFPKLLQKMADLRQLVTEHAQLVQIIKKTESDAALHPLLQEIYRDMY

A short description of assay [14]: qHTS assay for small molecule agonists of the antioxidant response element (ARE) signaling pathway measured by Nrf2-dependant transcriptional activity (AID 720636; active = well fitted curve in the direction sought with a large enough effect in the repeat runs; an effect the other way counts as inactive or inconclusive; note: % of control where 0% means no effect). As to conditions: ARE-luc HepG2, Nrf2 luciferase reporter, 16 h; series mostly up to 92.4 µM. Put shortly: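 ONE-Glo luminescence, read 30 min after reagent addition at room temperature, reflected ARE reporter activity in HepG2 cells that had been incubated with compound for 16 hr at 37 C in 1% dialyzed FBS.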

A short description of assay [15]: qHTS assay for small molecule agonists of the antioxidant response element (ARE) signaling pathway measured by Nrf2-dependant transcriptional activity - cell viability counter screen (AID 720653; active = well fitted curve in the direction sought with a large enough effect in the repeat runs; an effect the other way counts as inactive or inconclusive; note: % is set by controls: 0 for no effect and ±100 for the full control effect). As to conditions: ARE-bla HepG2 viability, CellTiter-Glo ATP luminescence, 16 h; max response: stronger effect = lower value. Put shortly:
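ARE-bla HepG2 cells (2,000/well) rested 5 hrs at 37C/5% CO2, then exposed to compounds in DMSO for 16 hrs. Viability was read in the same wells as intracellular ATP by luminescence, 30 min at room temperature after reagent addition.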

A short description of assay [16]: qHTS assay for cell viability of HEK293 cells (AID 743288). Note: % is set by controls: 0 for no effect and ±100 for the full control effect; nearly all actives have a fitted effect of over 50% in size. To be noted: ATP luminescence (CellTiter-Glo), 18 h; max response: stronger effect = lower value. Put shortly: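 After 18 h compound exposure at 37 C, parental HEK293 cells (2,000/well) are lysed with CellTiter-Glo and luminescence is read following 30 min at room temperature.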
Assay [17] is described as follows: qHTS assay for cell viability of the p53RE-bla HCT-116 cell line (AID 743292). Note: % is set by controls: 0 for no effect and ±100 for the full control effect; nearly all actives have a fitted effect of over 55% in size. To be noted: p53RE-bla HCT-116 viability, ATP luminescence, 16 h; series mostly up to 95 µM. Put shortly:
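After plating at 4,000 cells per well and a 5 h rest at 37 C, HCT-116 cells carrying p53RE-bla received test chemicals in DMSO. Sixteen hours later at 37 C, CellTiter-Glo was added and luminescence recorded following 30 min at room temperature.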

Assay [18] has as its target Phospholipid hydroperoxide glutathione peroxidase GPX4 (Homo sapiens) (UniProt P36969). The assay can be described thus: Primary qHTS Assay for Inhibitors of Recombinant Selenoprotein Glutathione Peroxidase 4 (GPX4) (AID 1845192). Note: nearly all actives have a fitted effect of over 65% in size. Note: potency is the fitted concentration of half-maximal effect. As to conditions: recombinant GPX4, GR-coupled NADPH fluorescence, 15 min; series mostly up to 50 µM. The procedure, abridged: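 qHTS, GR-coupled: GPX4 200 nM + cpd 30 min RT → GSH 1 mM, NADPH 0.5 mM, GR 100 nM → CHP 0.5 mM start; fluor 340/450 at t0 and t15 min; no-enzyme wells as control.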

“And” between values parts separate entries of the source, which are not always exact repeats. Equal values may be shown once. Records with an inconclusive call do not appear. The source made the active and inactive calls. Unless noted, calls come from the whole dose curve; as a rule, active = well fitted curve in the direction sought with a large enough effect; inconclusive = small, poorly fitted or top-dose-only effect, or another doubt; inactive = no such curve, though single readings can be large; an effect the other way counts as inactive or inconclusive.

Phospholipid hydroperoxide glutathione peroxidase GPX4 (Homo sapiens), sequence (P36969 whole entry, looked up): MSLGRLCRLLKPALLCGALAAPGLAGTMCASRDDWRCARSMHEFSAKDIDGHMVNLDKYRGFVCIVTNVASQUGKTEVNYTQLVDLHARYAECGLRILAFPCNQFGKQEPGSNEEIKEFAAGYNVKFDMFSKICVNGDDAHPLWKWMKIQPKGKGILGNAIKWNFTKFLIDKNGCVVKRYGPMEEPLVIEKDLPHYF

With `CCCN(CCC)C(=O)SCC`, in assay [1], the Potency was > 92 µM (inactive). In addition, the figures for the activity change, negative = cytotoxicity in assay [2], in [6] and in assay [7] were -0.642% (inactive), 6.23% (inactive) and 5.65% (inactive), respectively. The Potency result in assay [3], in assay [5], in assay [14] and in [17] was “inactive” throughout. For the same molecule, the call in assay [4], in assay [8] and in [10] was inactive. Further, the max response in [9] is -2.35% and -18.5%; in [11], -11.5% and -6.21%; in assay [12] it was 13.3% (inactive) and -9.15% (inactive); in assay [13] it was -2.51% (inactive) and -1.87% (inactive); in assay [15] it was -4.11% (inactive) and 2.96% (inactive); in assay [16] it was -7.69% (inactive) and -8.5% (inactive).

On to `CN1CC[C@H](CN2c3ccccc3Sc3ccccc32)C1`, for which the Potency entry in [18] is “inactive”.

As to `CCN(CC)CCS(=O)(=O)[C@@H]1CCN2C(=O)c3coc(n3)CC(=O)C[C@H](O)/C=C(C)/C=C/CNC(=O)/C=C/[C@@H](C)[C@@H](C(C)C)OC(=O)[C@@H]12`, the Potency in assay [18] is 6.31 µM (active).

On to `COCC(=O)O`, for which, in assay [1], the Potency was > 92 µM (inactive). For the same molecule, the figures for the activity change, negative = cytotoxicity in [2], in assay [6] and in [7] were 3.33% (inactive), -6.52% (inactive) and 2.06% (inactive), respectively. The Potency result in assay [3], in assay [5], in assay [14] and in assay [17] was “inactive” in each case. In addition, the call in assay [4], in assay [8] and in assay [10] was inactive. In addition, the max response in assay [9] was 0.473% and -13.2%; in assay [11] it was 10.5% and -3.07%; in [12] it was 8.65% (inactive) and -6.69% (inactive); in assay [13], -0.223% (inactive) and -0.993% (inactive); in [15], 8.69% (inactive) and 6.89% (inactive); in assay [16], -1.06% (inactive) and 2.91% (inactive).

Regarding `CO[C@H]1/C=C\O[C@@]2(C)Oc3c(C)c(O)c4c(O)c(c(/C=N/N5CCN(C6CCCC6)CC5)c(O)c4c3C2=O)NC(=O)/C(C)=C\C=C/[C@H](C)[C@H](O)[C@@H](C)[C@@H](O)[C@@H](C)[C@H](OC(C)=O)[C@@H]1C`, in assay [18], the Potency is 10 µM (active).

For the molecule `CC(C)(C)NC(=O)[C@@H]1C[C@@H]2CCCC[C@H]2CN1C[C@@H](O)[C@H](Cc1ccccc1)NC(=O)[C@H](CC(N)=O)NC(=O)c1ccc2ccccc2n1`, the Potency entry in assay [18] was “inactive”.

As for `CCO[Si](CCCN)(OCC)OCC`, the Potency in [1] is > 92 µM (inactive). For the same molecule, the figures for the activity change, negative = cytotoxicity in assay [2], in [6] and in [7] were -19% (inactive), -12% (inactive) and -8.88% (inactive), respectively. Besides, the Potency result in assay [3], in assay [5], in [14] and in [17] was “inactive” in each case. Also, the outcome in [4], in assay [8] and in [10] was inactive. Besides, the max response is 12.6% and -3.12% in assay [9]; -0.81% and -5.53% in assay [11]; 16.1% (inactive) and 0.599% (inactive) in assay [12]; -1.45% (inactive) and -1.48% (inactive) in assay [13]; -1.9% (inactive) and -14% (inactive) in assay [15]; -4.38% (inactive) and -9.06% (inactive) in assay [16].

Turning to `Cc1cc(C#N)cc(C)c1Oc1nc(Nc2ccc(C#N)cc2)nc(N)c1Br`, the Potency result in assay [18] is “inactive”.

Consider `C[C@@H](O)[C@H]1C(=O)N2C(C(=O)O)=C(S[C@@H]3CN[C@H](C(=O)Nc4cccc(C(=O)O)c4)C3)[C@H](C)[C@H]12`, for which the Potency entry in [18] was “inactive”.

For `Cc1cccc(O)c1`, the max response in assay [11] was -8.57% and -4.8%; in assay [12], -27.1% (inactive) and -3.41% (inactive); in assay [13], -4.41% (inactive) and -2.22% (inactive); in [15], 2.52% (inactive) and 7.45% (inactive); in [16] it was -15.7% (inactive) and -2.81% (inactive). For the same molecule, the Potency result in assay [14], in assay [17] and in [18] was “inactive” in each case.

For the molecule `CCC(C)c1ccccc1O` (configuration not stated), the Potency in assay [1] was > 92 µM (inactive). Besides, the activity change, negative = cytotoxicity in assay [2] was 0.301% (inactive) and 2.4% (inactive); in [6], 2.94% (inactive) and 2.27% (inactive); in [7], 1.63% (inactive) and 2.6% (inactive). For the same molecule, the Potency entry in assay [3], in [5], in [14] and in assay [17] was “inactive” throughout. Also, the outcome in assay [4], in assay [8] and in assay [10] was inactive. Besides, the max response in assay [9] is -16.8% and -5.28% and 4.79%; in assay [11] it was -6.22% and -6.2% and -6.14%; in assay [12], 0.496% (inactive) and -0.838% (inactive) and 1.78% (inactive); in assay [13] it was 4.33% (inactive) and -1.41% (inactive) and -1.75% (inactive); in assay [15], 15.2% (inactive) and -6.24% (inactive) and -8.74% (inactive); in assay [16], 12.6% (inactive) and 1.15% (inactive) and -2.8% (inactive).
